The source of these data is ChEMBL document CHEMBL3988442, “University of Dundee, Small-Polar-MMV Screening Library” (2021).

Design in all cases: scale not given: direction of the effect not stated beside the values
The target in experiment [1] is Protein translocase subunit SecA (Escherichia coli (strain K12)) (UniProt P10408). The experiment can be described thus: Assay to Identify E. coli SecA ATPase Inhibitors. The experiment is classed as functional. Conditions: 30 µM.
Experiment [2] deals with T1, Ubiquitin-activating enzyme e1, putative (Leishmania donovani (strain BPK282A1)) (UniProt E9BSI1).
T1 sequence (whole entry): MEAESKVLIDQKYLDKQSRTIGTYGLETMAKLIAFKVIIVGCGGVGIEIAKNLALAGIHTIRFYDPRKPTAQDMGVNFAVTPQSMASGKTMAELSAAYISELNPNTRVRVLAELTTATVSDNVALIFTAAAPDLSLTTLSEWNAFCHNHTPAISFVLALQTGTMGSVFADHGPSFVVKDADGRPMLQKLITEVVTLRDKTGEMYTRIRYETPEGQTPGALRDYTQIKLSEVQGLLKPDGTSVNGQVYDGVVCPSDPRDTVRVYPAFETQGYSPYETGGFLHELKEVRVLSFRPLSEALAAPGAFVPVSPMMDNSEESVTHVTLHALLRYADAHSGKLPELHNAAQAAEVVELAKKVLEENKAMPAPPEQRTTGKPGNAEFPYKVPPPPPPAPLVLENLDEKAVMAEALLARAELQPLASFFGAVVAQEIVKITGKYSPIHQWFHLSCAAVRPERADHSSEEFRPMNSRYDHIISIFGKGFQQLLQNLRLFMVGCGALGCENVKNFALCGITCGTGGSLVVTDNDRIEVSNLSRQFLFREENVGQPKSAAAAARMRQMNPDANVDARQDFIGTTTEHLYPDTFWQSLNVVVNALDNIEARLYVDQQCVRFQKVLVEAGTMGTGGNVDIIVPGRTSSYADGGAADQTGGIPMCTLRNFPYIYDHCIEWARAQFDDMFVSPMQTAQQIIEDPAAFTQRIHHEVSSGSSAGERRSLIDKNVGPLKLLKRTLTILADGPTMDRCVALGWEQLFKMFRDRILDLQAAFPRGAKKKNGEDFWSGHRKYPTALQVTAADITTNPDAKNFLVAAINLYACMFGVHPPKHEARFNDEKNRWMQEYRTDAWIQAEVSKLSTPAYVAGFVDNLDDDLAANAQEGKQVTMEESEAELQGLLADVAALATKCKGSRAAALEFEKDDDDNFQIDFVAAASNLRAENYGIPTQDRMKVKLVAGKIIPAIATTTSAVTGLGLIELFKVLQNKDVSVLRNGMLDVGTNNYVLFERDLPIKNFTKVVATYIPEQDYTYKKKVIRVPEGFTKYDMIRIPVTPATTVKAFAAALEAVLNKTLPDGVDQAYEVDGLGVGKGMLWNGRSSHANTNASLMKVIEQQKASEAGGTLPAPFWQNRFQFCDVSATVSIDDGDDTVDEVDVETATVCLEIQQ
In words: Leishmania donovani Ubiquitin Activating Enzyme (LdE1). The experiment is classed as functional. Conditions: 30 µM.

Experiment [3] addresses AMP-activated protein kinase, AMPK (Homo sapiens) (UniProt P54646+O43741+P54619+Q9UGJ0+Q9Y478+Q13131+Q9UGI9). The experiment can be described thus: AMP-dependent Kinase enzyme assay. An in vitro enzyme assay that detects ADP turnover that is directly proportional to AMPK activity. This uses naive AMPK that is activated during the assay with MK-8722. It counts as functional. Conditions: 30 µM.

Experiment [4] concerns the target Sialic acid-binding Ig-like lectin 9 (Homo sapiens) (UniProt Q9Y336). The experiment can be described thus: Hs-Siglec9 ALPHAscreen SOP 20170721. Conditions: 10 µM.
In a further experiment the test system is Trypanosoma cruzi. In words: Trypanosoma cruzi phosphomannomutase and mannose-1-phosphate guanylyltransferase assay. Conditions: 10 µM. The experiment is classed as functional.
For experiment [5], the target named is T2, Arginase-2, mitochondrial (Homo sapiens) (UniProt P78540).
T2 sequence (whole entry): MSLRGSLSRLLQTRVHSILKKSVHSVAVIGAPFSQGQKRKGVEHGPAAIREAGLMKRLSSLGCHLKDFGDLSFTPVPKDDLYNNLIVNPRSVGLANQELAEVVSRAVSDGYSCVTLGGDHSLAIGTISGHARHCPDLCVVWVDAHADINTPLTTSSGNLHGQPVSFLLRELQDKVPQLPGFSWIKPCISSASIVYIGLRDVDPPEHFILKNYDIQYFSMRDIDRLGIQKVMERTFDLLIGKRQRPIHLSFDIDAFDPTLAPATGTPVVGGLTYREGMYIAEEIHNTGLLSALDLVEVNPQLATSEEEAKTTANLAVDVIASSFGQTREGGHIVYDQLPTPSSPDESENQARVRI
The experiment can be described thus: in vitro enzyme assay to detect the production of urea directly proportional to the activity of Arginase II. Note: in the data most compounds retested in dose-response had high values. The experiment is classed as functional. Conditions: 33.3 µM.

The target in experiment [6] is T3, Proteasome subunit beta (Trypanosoma cruzi) (UniProt O96673).
T3 sequence (whole entry): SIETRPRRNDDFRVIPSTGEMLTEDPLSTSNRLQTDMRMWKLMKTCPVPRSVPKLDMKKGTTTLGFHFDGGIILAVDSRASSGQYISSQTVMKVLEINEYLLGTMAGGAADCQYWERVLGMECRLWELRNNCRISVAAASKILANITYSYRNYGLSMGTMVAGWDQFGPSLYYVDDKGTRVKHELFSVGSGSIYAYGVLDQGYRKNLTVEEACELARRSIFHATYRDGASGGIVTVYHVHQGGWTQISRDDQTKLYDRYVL
The experiment can be described thus: Trypanosoma cruzi proteasome chymotrypsin-like activity (TcProtChymo) assay. Note: in the data most compounds retested in dose-response had high values. Conditions: 9.37 µM. The experiment is classed as functional.

The species named for another experiment is Homo sapiens. In words: To identify inhibition of the IFN signalling (Jak-Stat) pathway via expression of an eGFP reporter gene under the control of an IFN-stimulated response element (ISRE) containing MxA promoter. It counts as functional. Conditions: 30 µM.
In experiment [7] the target is T4, Tyrosyl-tRNA synthetase, putative (Trypanosoma cruzi (strain CL Brener)) (UniProt Q4DSP6).
T4 sequence (whole entry): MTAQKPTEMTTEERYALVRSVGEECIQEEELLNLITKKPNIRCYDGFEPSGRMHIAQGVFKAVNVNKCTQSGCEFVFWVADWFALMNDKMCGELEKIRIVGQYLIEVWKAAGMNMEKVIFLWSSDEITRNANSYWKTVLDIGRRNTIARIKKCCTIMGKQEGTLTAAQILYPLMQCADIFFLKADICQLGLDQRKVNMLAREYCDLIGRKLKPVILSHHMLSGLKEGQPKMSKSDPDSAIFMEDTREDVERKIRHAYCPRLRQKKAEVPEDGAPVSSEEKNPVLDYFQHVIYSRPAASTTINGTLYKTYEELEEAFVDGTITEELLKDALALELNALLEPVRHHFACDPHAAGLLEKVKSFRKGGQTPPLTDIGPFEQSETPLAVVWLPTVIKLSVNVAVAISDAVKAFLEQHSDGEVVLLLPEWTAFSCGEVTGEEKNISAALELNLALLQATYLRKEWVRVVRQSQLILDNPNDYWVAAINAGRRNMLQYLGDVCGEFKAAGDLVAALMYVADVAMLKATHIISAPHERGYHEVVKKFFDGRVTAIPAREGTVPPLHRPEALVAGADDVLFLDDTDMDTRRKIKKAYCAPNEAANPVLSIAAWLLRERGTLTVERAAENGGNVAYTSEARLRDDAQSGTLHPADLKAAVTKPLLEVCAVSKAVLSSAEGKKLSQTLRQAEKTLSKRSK
In words: Trypanosoma cruzi tyrosyl tRNA synthetase (TcYRS) _High Tyrosine SOP. Note: in the data most compounds retested in dose-response had high values. Conditions: 30 µM. The experiment is classed as functional.

Experiment [8] concerns the target T4, Tyrosyl-tRNA synthetase, putative (Trypanosoma cruzi (strain CL Brener)). In words: Trypanosoma cruzi tyrosyl tRNA synthetase (TcYRS) SOP. It counts as functional. Conditions: 30 µM.
For experiment [9], the target named is Chromo domain-containing protein 1 (Saccharomyces cerevisiae (strain ATCC 204508 / S288c) (Baker's yeast)) (UniProt P32657). In words: ScCHD-1 Enzyme Inhibition Assay. Note: in the data most compounds retested in dose-response had high values. It counts as functional. Conditions: 30 µM.
Sequence of Chromo domain-containing protein 1 (Saccharomyces cerevisiae (strain ATCC 204508 / S288c) (Baker's yeast)) (P32657 whole entry, the tested form may be a part): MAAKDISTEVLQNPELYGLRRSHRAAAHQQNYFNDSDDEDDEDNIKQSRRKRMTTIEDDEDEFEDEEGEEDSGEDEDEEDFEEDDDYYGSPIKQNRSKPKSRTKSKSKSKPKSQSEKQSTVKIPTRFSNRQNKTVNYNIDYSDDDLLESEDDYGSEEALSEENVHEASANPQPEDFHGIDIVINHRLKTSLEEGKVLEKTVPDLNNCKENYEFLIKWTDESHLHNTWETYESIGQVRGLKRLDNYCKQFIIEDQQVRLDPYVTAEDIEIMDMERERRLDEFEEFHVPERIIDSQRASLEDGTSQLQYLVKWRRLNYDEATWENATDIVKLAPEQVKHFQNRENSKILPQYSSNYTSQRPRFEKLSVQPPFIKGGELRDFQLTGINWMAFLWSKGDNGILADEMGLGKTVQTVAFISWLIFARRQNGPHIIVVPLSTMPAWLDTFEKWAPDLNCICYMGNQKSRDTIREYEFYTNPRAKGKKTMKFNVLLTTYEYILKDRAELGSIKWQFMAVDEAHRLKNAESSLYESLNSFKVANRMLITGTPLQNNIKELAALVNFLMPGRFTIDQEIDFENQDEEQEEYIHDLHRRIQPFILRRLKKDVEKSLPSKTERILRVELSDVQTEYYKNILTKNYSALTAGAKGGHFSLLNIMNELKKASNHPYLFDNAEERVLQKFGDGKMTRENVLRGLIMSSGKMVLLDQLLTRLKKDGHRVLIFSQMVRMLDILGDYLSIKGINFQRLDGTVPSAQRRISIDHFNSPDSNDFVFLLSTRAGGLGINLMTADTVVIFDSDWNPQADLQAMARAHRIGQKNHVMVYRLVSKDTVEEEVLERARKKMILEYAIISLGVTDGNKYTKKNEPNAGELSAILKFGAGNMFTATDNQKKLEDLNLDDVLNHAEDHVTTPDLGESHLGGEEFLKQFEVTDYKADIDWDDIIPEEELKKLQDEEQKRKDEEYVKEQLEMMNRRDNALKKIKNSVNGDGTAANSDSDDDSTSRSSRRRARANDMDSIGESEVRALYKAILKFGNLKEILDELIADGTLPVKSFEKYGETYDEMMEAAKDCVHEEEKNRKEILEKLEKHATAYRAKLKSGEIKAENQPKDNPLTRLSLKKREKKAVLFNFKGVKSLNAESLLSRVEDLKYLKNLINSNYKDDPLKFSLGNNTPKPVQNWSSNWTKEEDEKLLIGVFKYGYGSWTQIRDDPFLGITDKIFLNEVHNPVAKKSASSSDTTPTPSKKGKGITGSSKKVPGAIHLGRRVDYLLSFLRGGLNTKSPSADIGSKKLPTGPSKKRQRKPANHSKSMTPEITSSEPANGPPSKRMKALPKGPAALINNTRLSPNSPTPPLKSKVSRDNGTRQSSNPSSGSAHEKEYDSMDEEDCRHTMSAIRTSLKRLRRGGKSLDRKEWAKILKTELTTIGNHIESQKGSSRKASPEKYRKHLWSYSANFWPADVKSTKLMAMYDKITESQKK

Structures are written as SMILES. For part of these data: Potency and affinity values are given separately.

Sequence of Sialic acid-binding Ig-like lectin 9 (Homo sapiens) (Q9Y336 whole entry): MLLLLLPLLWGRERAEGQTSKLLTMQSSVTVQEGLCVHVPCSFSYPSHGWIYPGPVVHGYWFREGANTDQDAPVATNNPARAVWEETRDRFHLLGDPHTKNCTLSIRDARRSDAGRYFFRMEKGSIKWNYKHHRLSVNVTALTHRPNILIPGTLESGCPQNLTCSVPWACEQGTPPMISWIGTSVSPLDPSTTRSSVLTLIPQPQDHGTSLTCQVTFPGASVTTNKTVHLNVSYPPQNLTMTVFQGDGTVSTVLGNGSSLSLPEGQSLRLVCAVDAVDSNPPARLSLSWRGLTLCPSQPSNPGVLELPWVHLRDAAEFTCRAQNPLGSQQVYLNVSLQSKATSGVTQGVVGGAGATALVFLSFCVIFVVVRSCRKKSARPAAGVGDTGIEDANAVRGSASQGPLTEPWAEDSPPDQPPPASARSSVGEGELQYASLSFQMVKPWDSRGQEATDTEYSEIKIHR
Sequence of Protein translocase subunit SecA (Escherichia coli (strain K12)) (P10408 whole entry): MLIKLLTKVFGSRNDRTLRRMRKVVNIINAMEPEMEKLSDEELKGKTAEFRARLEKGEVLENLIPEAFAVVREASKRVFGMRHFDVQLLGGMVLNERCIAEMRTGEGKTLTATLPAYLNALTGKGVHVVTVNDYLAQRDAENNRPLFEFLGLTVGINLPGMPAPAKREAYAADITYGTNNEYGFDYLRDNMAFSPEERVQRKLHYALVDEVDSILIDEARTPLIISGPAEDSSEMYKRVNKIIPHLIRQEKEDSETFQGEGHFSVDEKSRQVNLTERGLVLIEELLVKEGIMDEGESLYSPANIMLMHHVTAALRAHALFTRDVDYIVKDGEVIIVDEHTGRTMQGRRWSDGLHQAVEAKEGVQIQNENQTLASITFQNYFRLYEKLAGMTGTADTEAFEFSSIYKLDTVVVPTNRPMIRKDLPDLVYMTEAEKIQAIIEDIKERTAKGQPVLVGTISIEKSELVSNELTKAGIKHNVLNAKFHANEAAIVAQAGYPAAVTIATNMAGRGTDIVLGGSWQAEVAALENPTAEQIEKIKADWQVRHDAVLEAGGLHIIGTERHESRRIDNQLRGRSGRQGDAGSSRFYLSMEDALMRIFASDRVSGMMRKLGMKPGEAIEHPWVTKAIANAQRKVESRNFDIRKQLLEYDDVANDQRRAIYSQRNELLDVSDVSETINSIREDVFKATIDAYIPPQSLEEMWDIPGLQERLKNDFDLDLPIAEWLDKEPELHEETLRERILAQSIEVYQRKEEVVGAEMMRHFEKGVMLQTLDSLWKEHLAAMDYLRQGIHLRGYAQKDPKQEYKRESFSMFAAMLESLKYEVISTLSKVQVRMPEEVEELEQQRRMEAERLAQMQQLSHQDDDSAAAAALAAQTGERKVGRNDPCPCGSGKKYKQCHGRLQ

In the case of `COCc1ccccc1C(=O)NCCCN1CCCC1C(=O)N(C)C` (centres undefined), the Percent Effect in experiment [1] was 0.173%; in [2], 8.22%; in experiment [3], -7.48%; in experiment [4] it was 6.16%; in the experiment on Trypanosoma cruzi, 2.94%; in experiment [5] it was -2.27%. The Percent Effect in experiment [6] was 15.8%; in the experiment filed under Homo sapiens it was 13.9%; in [7], 3.23%; in experiment [8], 12.5%; in experiment [9], -6.47%.

In the case of `COCCN1CCC(CNC(=O)C2(c3cc(C)cc(C)c3)CCC2)C1` (centres undefined), the Percent Effect in experiment [1] is -8.07%; in [2], 0%; in experiment [3], -6.3%; in [4], -4.59%; in the experiment with Trypanosoma cruzi it was -1.77%; in [5] it was 2.88%. Further, the Percent Effect in experiment [6] was -4.82%; in the experiment listed under Homo sapiens, -6.37%; in experiment [7] it was 2.46%; in [8], 1.24%; in experiment [9] it was 2.35%.

`CCN(CC)C(=O)Cn1ccc2cc(NC(=O)C3CCCO3)ccc21` (centres undefined): the Percent Effect was -3.96% in experiment [1]; 26.3% in experiment [2]; -13.9% in experiment [3]; 1.14% in [4]; 6.39% in the experiment with Trypanosoma cruzi; -1.53% in experiment [5]. In addition, the Percent Effect was 16.5% in [6]; 2.47% in the experiment listed under Homo sapiens; 6.37% in experiment [7]; 17.1% in experiment [8]; -14.2% in experiment [9].

On to `CN(C)C1CCN(C(=O)NCc2ccc(Cn3cncn3)cc2)CC1`, for which the Percent Effect in [1] is -4.29%; in experiment [2], -5.41%; in [3], -5.16%; in experiment [4], 28.9%; in the experiment on Trypanosoma cruzi, 9.85%; in [5], -2.38%. In addition, the Percent Effect in experiment [6] was 14.5%; in the experiment filed under Homo sapiens it was 6.43%; in experiment [7], 5.82%; in [8], 17.1%; in experiment [9], -10%.

In the case of `Cn1ccnc1-c1cccc(NC(=O)NCCCO)c1`, the Percent Effect in experiment [1] is -0.628%; in experiment [2], 6.94%; in experiment [3] it was -4.42%; in experiment [4], 2.52%; with Trypanosoma cruzi, 0.875%; in experiment [5], 19.4%. Also, the Percent Effect in experiment [6] is 11.8%; in the experiment listed under Homo sapiens, 15.7%; in experiment [7] it was 5.26%; in experiment [8], 7.69%; in experiment [9], -4.21%.

For the compound `CCC(C)c1noc(C2CCN(C(=O)c3cccnc3)CC2)n1` (centres undefined), the Percent Effect is -3.05% in experiment [1]; 7.79% in [2]; 0.731% in [3]; 6.36% in experiment [4]; -0.0983% in the experiment on Trypanosoma cruzi; -9.65% in experiment [5]. Moreover, the Percent Effect was 14.8% in experiment [6]; -14.3% in the experiment listed under Homo sapiens; 5.38% in experiment [7]; 11.1% in [8]; -2.94% in experiment [9].

As for `O=C(NCc1cccnc1)C1=NOC2(CCN(S(=O)(=O)C3CC3)C2)C1` (centres undefined), the Percent Effect is -5.43% in [1]; 13.3% in experiment [2]; -3.17% in experiment [3]; -2.3% in experiment [4]; 4.25% with Trypanosoma cruzi; -41.4% in experiment [5]. The Percent Effect in [6] was 5.81%; in the experiment filed under Homo sapiens it was -3.44%; in [7] it was -3.12%; in experiment [8], 2.5%; in [9] it was -6.85%.

On to `Cc1nc(CN2CCOC(CN(C)c3cccnn3)C2)cs1` (centres undefined), for which the Percent Effect is 0.938% in experiment [1]; 0% in experiment [2]; -2.69% in [3]; -0.951% in [4]; 4.8% in the experiment with Trypanosoma cruzi; 1.47% in experiment [5]. In addition, the Percent Effect in experiment [6] is 5.74%; in the experiment listed under Homo sapiens it was 10.8%; in experiment [7], 2.86%; in [8], 2.35%; in experiment [9], 0.286%.

`COCCC1COC2(CCN(C(=O)c3ccco3)CC2)C1` (centres undefined): the Percent Effect in experiment [1] is -2.43%; in [2], 13.3%; in [3], 5.93%; in experiment [4], 0.194%; in the experiment with Trypanosoma cruzi it was -0.787%; in experiment [5], 3.5%. The Percent Effect in experiment [6] is 0.264%; in the experiment listed under Homo sapiens it was 0.48%; in [7], 8.51%; in experiment [8] it was 16.7%; in experiment [9] it was -2.69%.
